# ALOX12 inh: Primary qHTS assay for inhibitors of human arachidonate 12S-lipoxygenase (ALOX12): Round 2. Polyunsaturated fatty acid lipoxygenase ALOX12 (Homo sapiens), P18054. purified 12hLO, xylenol orange hydroperoxide absorbance. Potency, µM (series often up to 108 µM), without a hit: at the top dose activity change, negative = inhibition, usual class: inhibitors. 1.1% of 580,000 active. AID 1671190, 2021; further: potency means the concentration at half of the fitted maximal effect; on the % scale 0 is the no-effect control and ±100 the full control effect
# Target sequence (P18054 whole entry, looked up): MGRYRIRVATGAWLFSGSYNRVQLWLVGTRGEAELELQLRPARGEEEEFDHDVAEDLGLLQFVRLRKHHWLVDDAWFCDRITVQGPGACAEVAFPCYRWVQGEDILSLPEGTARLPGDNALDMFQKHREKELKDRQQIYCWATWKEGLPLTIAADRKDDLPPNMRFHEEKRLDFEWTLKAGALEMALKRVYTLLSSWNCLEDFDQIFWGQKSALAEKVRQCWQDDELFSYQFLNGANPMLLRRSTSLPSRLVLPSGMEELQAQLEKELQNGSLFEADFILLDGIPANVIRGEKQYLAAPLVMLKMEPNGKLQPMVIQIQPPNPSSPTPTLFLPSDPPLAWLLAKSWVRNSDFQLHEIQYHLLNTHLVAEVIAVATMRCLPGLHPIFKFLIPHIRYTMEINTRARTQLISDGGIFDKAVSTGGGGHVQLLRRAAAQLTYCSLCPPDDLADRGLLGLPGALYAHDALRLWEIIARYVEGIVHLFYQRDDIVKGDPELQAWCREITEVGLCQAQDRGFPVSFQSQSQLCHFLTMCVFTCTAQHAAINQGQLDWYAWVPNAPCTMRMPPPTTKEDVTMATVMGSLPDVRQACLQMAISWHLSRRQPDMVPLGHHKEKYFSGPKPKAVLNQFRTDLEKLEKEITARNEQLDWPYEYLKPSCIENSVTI
#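 Purified human 12hLO (150 nM final) in 25 mM Hepes, 0.01% Triton X-100, pH 7.0 was preincubated 15 min at room temperature with compound. Then 40 uM arachidonic acid was added, 30 min. Hydroperoxide was read by Fe-XO absorbance ratio 573/405 nm.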
# ERG Ets-DNA blk: qHTS for Small Molecule Inhibitors of the ERG Ets/DNA interaction; Transcriptional regulator ERG (Homo sapiens), P11308; fluorescence polarization, His-ERG Ets domain / labelled DNA; Potency, µM (titrated, usually from 76.9 µM), for the others: top-dose FP activity, negative = inhibition, hits mostly inhibitors; 0.028% of 370,000 active; AID 624246, 2012; active means well fitted inhibition curve with a large enough effect in the polarisation, with a control signal flat; inconclusive means small, poorly fitted or top-dose-only effect, or effect the other way, or a change in a side signal; inactive means no such curve, though single readings can be large or run the other way; the % refers to the polarisation;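 further: polarization taken with two DNA probes labelled with fluorescein and Texas red; potency means the concentration at half of the fitted maximal effect; % of control where 0% means no effect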
#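 His-tagged ERG Ets domain (1 uM in the protein solution; 300mM KCl, 50mM Tris-HCl, 1mM EDTA, 1mM DTT, pH 7.5) received compound, then a probe mix of 5 nM fluorescein-DNA and 100nM Texas-615-DNA. Fluorescence polarization was read for both dyes.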
# miR-21 reporter: qHTS Assay for Modulators of miRNAs and/orActivators of miR-21. Potency, µM (highest dose often 38.3 µM), without a hit: at the highest dose activity change, positive = activation, actives largely listed as activators. HeLa miR-21 FLuc reporter, luciferase, 48 h. 340,000 tested, under 10 active;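 further: % of control where 0% means no effect; miR-21 action dims this reporter so a rising signal means less miR-21 action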
#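 Compounds were titrated across several concentrations (up to approximately 40 uM) and incubated 48 hours with HeLa miR-21-FLuc reporter cells (miR-21 target sequence downstream of FLuc, endogenous miR-21). Readout was firefly luciferase luminescence after lytic detection reagent.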
# Giardia kill: Small Molecules that selectively kill Giardia lamblia: qHTS | Giardia lamblia trophozoite viability | activity change, % at 7.66 µM, hits read low | 0.15% of 340,000 active; in the data active means activity change below about -80%; inconclusive means between about -30% and that limit;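 further: parasites exposed to compound for two days anaerobically before the ATP read; on the % scale 0 is the no-effect control and ±100 the full control effect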
#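 Trophozoite viability was measured as ATP-dependent luminescence, read 15-30 min after reagent addition. Before that, parasites at 100 cells/well were exposed to compounds for 48 h, anaerobically, at 37 deg C.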
# PTHR1 agonist: qHTS for PTHR1 Agonists: Primary Screen | Potency, µM (highest dose often 115 µM), without a hit: top-dose activation, hits mostly activators | 0.075% of 410,000 active | HEK293 GP2 PTHR1 cells, GloSensor cAMP luminescence, 1 h; further: potency means the concentration at half of the fitted maximal effect; nearly all actives have a fitted effect of over 55% in size
#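 HEK-293-derived GP2 cells expressing PTHR1 and a GloSensor cAMP reporter, 3,000/well, plated overnight, given luciferin plus IBMX (each 0.5 mM as added) for 1 h at 37 °C, then compound for 1 h at 37 °C. Luminescence was read after 15 min at room temperature.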
# PINK1 expr mod: A Quantitative High throughput Screen to Identify Chemical Modulators of PINK1 Expression | 0.2% of 410,000 active | AID 624263, 2012 | Potency, µM (series often up to 76.6 µM), for the others: top-dose activation (PINK1 increase), usual class: activators | PINK1 immunofluorescence, high-content cytometry, 24 h; active means well fitted activation curve with a large enough effect; inconclusive means small, poorly fitted or top-dose-only effect; cell line not stated here; further: potency means the concentration at half of the fitted maximal effect; % of control where 0% means no effect; nearly all actives have a fitted effect of over 65% in size
#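 A stable cell line was treated with compounds at 5 concentrations for 24 hours, with CCCP as control. PINK1 levels and mitochondrial localization were measured by immunofluorescence with mitochondrial, cell and nuclear markers after fixation, read by laser-scanning cytometry.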
# An asterisk follows results filed as active; i = inactive; u = inconclusive; x = no result given; [ ] = remark or other dose. Compounds with a hit are over-represented: about 1.3% of the library has one in this group of screens. Unless noted, the call rests on the fitted dose curve; in most records, active means well fitted curve in the direction sought with a large enough effect; inconclusive means small, poorly fitted or top-dose-only effect, or another doubt; inactive means no such curve, though single readings can be large; an effect the other way counts as inactive or inconclusive.
SMILES,ALOX12 inh,ERG Ets-DNA blk,miR-21 reporter,Giardia kill,PTHR1 agonist,PINK1 expr mod
COc1ccc(NC(=S)NC(=O)c2ccc3c(c2)OCCO3)cc1,7.08µM*,10.7%,x,-11.4,-48.8%,12.4%
COCCCn1c(=O)/c(=C\c2ccc(OC(F)F)c(OC)c2)s/c1=C(/C#N)C(N)=O,-13.1%,-3.6%,-6.3%,1.4,-24.0%,11.3%
Cc1ccc(S(=O)(=O)/N=C2/NC(=O)/C(=C/c3ccncc3)S2)cc1,u,x,1.1%,x,x,x
FC(F)(F)c1ccc2c(c1)NCC1CCCN21 (stereo not given),5.1%,12.5%,-10.6%,-0.4,-19.5%,1.1%
Cc1ccc(C(=O)NC(=S)NCC2CCCO2)cc1Br (stereo not given),28.2µM*,13.9%,-73.7%,12.9,-16.8%,2.2%
COc1ccc(-c2nc3c(C)cc(Br)cn3c2CC(C)(C)C)cc1OC,31.6µM*,x,x,x,-16.9%,3.4%
c1cc(SSc2ccncc2)ccn1,6.31µM*,0.7%,10.3%,-14.9,i,-0.5%
Cc1ccc(S(=O)(=O)/N=C2/NC(=O)/C(=C\c3ccco3)S2)cc1,u,8.6%,-11.5%,14.5,-17.9%,-1.8%
CCn1c(=O)n(CC)c2cc(N)ccc21,u,-6.2%,-9.5%,u,i,1.7%
O=C(OCc1c(-c2ccccc2)ncc2ccccc12)c1ccc(C(F)(F)F)cc1,-14.6%,-13.0%,x,20.2,-8.3%,1.1%
Cc1cccc(NCc2ccc(O)c3ncccc23)c1C,5.62µM*,-3.9%,29.5%,-8.0,-8.8%,15.8µM*
CCOC(=O)[C@@H]1[C@H]2COc3cc(OC)ccc3[C@@H]2N2C(=O)N(c3ccc(C(F)(F)F)cc3)C(=O)[C@@]12C,-0.2%,7.2%,8.0%,6.9,-37.4%,1.1%
COc1ccc2nc(COC(=O)c3cccs3)c(C(C)=O)[n+]([O-])c2c1,31.6µM*,-10.0%,-0.8%,-25.3,i,-0.2%
C=CCc1cc(/C=C/c2nc(O)c([N+](=O)[O-])c(=O)[nH]2)cc(OC)c1O,39.8µM*,5.5%,-1.5%,5.7,i,-0.3%
Clc1cccc(/C=N/N=C/c2cccc(Cl)c2)c1,9.3%,x,x,x,x,x
CC(=O)N1N=C(c2ccc(C)cc2)CC1c1ccco1 (stereo not given),-3.6%,2.0%,-72.5%,-0.6,-9.5%,-2.3%
CC(=O)NCCn1c(SCC(=O)NCCC2=CCCCC2)nc2ccccc2c1=O,0.0%,1.8%,1.4%,-9.0,-2.5%,x
COc1cc(/C=C(/C#N)c2ccccn2)ccc1OCc1cccc(C(F)(F)F)c1,6.31µM*,x,x,x,x,x
COc1ccc(C)cc1Nc1n[n+](-c2ccccc2)c(-c2cc(OC)c(OC)cc2Br)s1,39.8µM*,7.3%,15.6%,-14.4,i,u
COc1cc(/C=C(\C#N)c2ccccn2)ccc1OCC(=O)Nc1cccc(C(F)(F)F)c1,9.0%,-11.5%,-3.9%,5.0,-9.4%,4.2%
Clc1cc(Br)ccc1OCCn1ccnc1,0.708µM*,-4.4%,-1.8%,-6.8,-3.3%[57.5 µM],-3.7%
COc1cccc(NC(=O)c2nnn(Cc3ccc(OC)c(Br)c3)c2N)c1,-27.9%,-1.1%,2.8%,x,-51.2%,3.6%
CCN1C(=O)C(Cc2nc3ccccc3c(=O)n2-c2ccc(OC)cc2)c2cc(C)ccc21 (stereo not given),u,2.4%,-2.0%,x,-35.8%,0.0%
Cc1cccc(C(=O)c2cn[nH]c2-c2ccccc2O)c1,-4.9%,-7.2%,-4.5%,8.9,i,3.5%
COc1ccc(-c2nc3c(C)cc(Br)cn3c2CC2CCCCC2)cc1OC,7.08µM*,x,x,x,-9.2%,11.5%
SMILES,ALOX12 inh,ERG Ets-DNA blk,miR-21 reporter,Giardia kill,PTHR1 agonist,PINK1 expr mod
CC1(C)CC(=O)C2=C(C1)OC1=C(C(=O)CC(C)(C)C1)C2c1cc([N+](=O)[O-])cc([N+](=O)[O-])c1O,u,-3.2%,19.4%,-7.5,-25.0%,3.2%
CNc1nc2c(s1)C(c1ccc(F)c(F)c1)CC(=O)N2 (stereo not given),-24.6%,x,x,x,x,x
NC1=NC(=O)/C(=C/c2c(OS(=O)(=O)c3ccc(Cl)cc3)ccc3ccccc23)S1,-18.4%,-3.3%,-4.5%,-16.7,i,12.6µM*
COc1ccccc1C=NNC(=O)NN=Cc1ccccc1OC,-20.4%,14.5%,x,5.4,i,9.6%
COc1ccc(C(=O)C/C(=C\C(=O)c2ccc(C)cc2)c2ccccc2)cc1,1.0%,-2.4%,u,-16.2,i,25.1µM*
CC(=O)OC1=CSc2cccc3cccc1c23,39.8µM*,x,x,x,x,x
Cc1ccc(S(=O)(=O)/N=C2/NC(=O)/C(=C/c3ccccc3)S2)cc1,12.6µM*,2.8%,-10.9%,-24.8,-44.6%,0.2%
O=c1[nH]c(Nc2ccccc2)nc2nccc(-c3ccco3)c12,35.5µM*,x,x,x,x,x
Oc1ccc(-c2csc(Nc3cccc(O)c3)n2)cc1,39.8µM*,x,x,x,x,x
O=C(NC(=S)Nc1ccc(F)cc1)c1ccc2c(c1)OCCO2,u,-3.3%,-51.2%,-29.9,-56.8%,13.1%
CC1(C)Cc2c(ccc3ccccc23)C(CCl)N1 (stereo not given),5.62µM*,x,x,x,x,x
CC1CCCCC1NC(=O)C(c1ccccc1)c1ccccc1 (stereo not given),-9.0%,x,x,x,x,x
CCOC(=O)CCc1c(C)c2ccc(OCC(=O)N(CC)CC)c(C)c2oc1=O,16.3%,-3.7%,-5.1%,9.4,-20.3%,0.8%
O=C(c1ccc(Cl)cc1)N1CC2(CCCN(Cc3ccc(Cl)cc3)C2)Cc2ccccc21 (stereo not given),3.55µM*,x,x,x,x,x
Nc1nc2c(s1)C(c1ccc(Br)cc1)CC(=O)N2 (stereo not given),27.4%,x,x,x,x,x
CC(=O)OC(COC1CC2CCC1(C)C2(C)C)C[N+]1(C)CCCCC1 (stereo not given),12.6µM*,x,x,x,x,x
CCc1oc2ccccc2c1C(=O)c1cc(I)c(O)c(I)c1,12.8µM*,x,x,x,x,x
COc1ccc(CCNC(=O)c2cc(C)oc2C)cc1,0.0%,1.6%,-12.5%,-5.8,-2.8%,-0.1%
CC(=O)N(C1=C(Cl)C(=O)c2ccccc2C1=O)C1CCCCC1,1.78µM*,8.9%,u,-13.0,-16.1%,0.9%
Cc1ccccc1OCC(=O)OCC(=O)Nc1ncc(Cl)c(C)c1Cl,8.91µM*,1.4%,x,-0.2,i,2.5%
FC(F)(F)Sc1ccc(NC(=S)NCc2ccccc2)cc1,39.8µM*,-3.0%,24.8%,5.7,-13.6%,u
O=C(NCCN1CCN(C(=O)c2cccc(Br)c2)CC1)C(=O)Nc1ccc(Br)cc1,-23.4%,4.1%,13.8%,-9.6,-22.7%,2.7%

# Source: PubChem (National Center for Advancing Translational Sciences (NCATS))
